Test results as given in the supplement of paper PMC11219838.
Unmarked numbers belong to inactive results.

What follows are compounds tested on Caenorhabditis elegans L1 (N2) (assay: survival and reproduction score of C. elegans L1 (0: 0-10 living worms, 1: 11-20, 2: 21-50, 3: >50, 4: overgrown) (score 0-4); higher = more worms, less nematicidal, active = 1 or less; extreme values may be limits of the assay). Conditions: 60 µM; 6 days; temperature: 20 °C.
Summary of the method: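 Compound was pinned to a final 60 µM (0.6% v/v DMSO) into 96-well wells, each holding about 20 synchronized C. elegans N2 L1s and E. coli HB101 in liquid NGM. After 6 days of shaking at 200 rpm and 20 °C in sealed plates, the worms in each well were examined. The ordinal readout of survival and reproduction, based on living worms per well, was assessed under a dissection microscope. On this scale 0 meant 0–10 worms and 4 meant overgrown, starved wells, and two biological replicates were averaged.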

SMILES	survival and reproduction score
COc1ccc(-c2noc(-c3ccc(C)c(C)c3)n2)cc1	2
COc1ccc(-c2nc(-c3ccc(C(F)(F)F)cc3)no2)cc1	4
COc1ccc(-c2noc(-c3ccccc3C(=O)Nc3ccc(NC(C)=O)cc3)n2)cc1	4
COc1ccc(NC(=O)CSc2nnc(-c3ccccc3)o2)cc1	4
COc1ccc(-c2noc(COc3ccc4c(c3)CCCC4)n2)cc1	4
Clc1ccc(CSc2nnc(-c3ccccn3)o2)cc1	4
c1ccc(-c2noc(-c3cccs3)n2)cc1 [tioxazafen]	0 (active)
O=C(CSc1nnc(-c2ccco2)o1)Nc1cc(Cl)ccc1Cl	4
CCOc1ccc(-c2nc(-c3ccc(Cl)cc3)no2)cc1	3
Brc1ccc(OCc2nc(-c3ccncc3)no2)cc1	4
COc1ccc(C(=O)CSc2nnc(-c3cccc4ccccc34)o2)cc1	4
c1cncc(-c2noc(-c3cccc4ccccc34)n2)c1	4
CNC(=O)c1ccccc1-c1nc(-c2ccc(Cl)cc2)no1	4
Cc1cccc(OCc2nc(-c3ccncc3)no2)c1C	4
Brc1ccc(-c2noc(-c3ccc4c(c3)OCO4)n2)cc1	4
CC(C)C(=O)Nc1ccccc1-c1nc(-c2cccnc2)no1	0 (active)
CC(Oc1ccc(Br)cc1)c1nc(-c2ccncc2)no1 (centres undefined)	0 (active)
Cc1cc(NC(=O)CSc2nnc(-c3ccccc3Cl)o2)no1	4
Cc1ccc(-c2noc(COc3ccccc3Cl)n2)cc1	4
COc1cccc(-c2noc(-c3ccccc3C)n2)c1	0.5 (active)

SMILES	survival and reproduction score
COc1nc(C)ccc1-c1noc(-c2ccc(C)cc2)n1	4
COC(=O)CSc1nnc(-c2ccc(C(C)(C)C)cc2)o1	3.5
O=C(CSc1nnc(-c2cccc(Cl)c2)o1)Nc1nccs1	4
Fc1ccc(-c2noc(COc3ccccc3Cl)n2)cc1	4
Cc1ccc(-c2nnc(SCC(=O)Nc3ccc(F)cc3)o2)cc1	4
COc1ccc(C(=O)CSc2nnc(-c3ccccc3)o2)cc1	4
Cc1ccc(SCc2nc(-c3ccccc3)no2)cc1	4
Cc1ccc(-c2nnc(SCc3ccccc3C)o2)cc1	4
N#Cc1ccccc1CSc1nnc(-c2ccncc2)o1	4
CCOc1ccccc1-c1nnc(SCC(=O)c2ccccc2)o1	4
O=C(CSc1nnc(-c2ccco2)o1)Nc1cccc(Cl)c1Cl	4
COc1ccc(CSc2nnc(-c3ccc(Cl)cc3Cl)o2)cc1	0 (active)
Cc1ccc(-c2noc(-c3ccco3)n2)s1	0 (active)
Clc1cccc(OCc2nc(-c3cccs3)no2)c1	0 (active)
Cc1ccc(-c2noc(-c3ccc(C)cc3)n2)cc1	0.5 (active)
O=C(Nc1ccc(-c2noc(COc3ccccc3Cl)n2)cc1)c1ccccn1	4
O=C(CSc1nnc(-c2ccc(Cl)cc2)o1)NC1CC2CCC1C2 (centres undefined)	4
Cc1cc(OCc2nc(-c3ccccn3)no2)cc(C)c1Cl	4
COc1ccc(-c2noc(-c3cc(C)ccc3C)n2)cc1	4
